# Screens from PubChem.
# AmpC inh no detg – inhibitors of E. coli AmpC beta-lactamase without detergent; AmpC nitrocefin hydrolysis, absorbance 480 nm, 0.0001% Triton; Potency, µM (doses to about 57.1 µM), inactives show at the top dose activity change, negative = inhibition, hits mostly inhibitors; 330,000 tested, 0.52% active; AID 485341;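 also: plate controls were no compound for no effect and no enzyme for full effect; nearly all actives have a fitted effect of over 20% in size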
# Target sequence (P00811 whole entry, looked up): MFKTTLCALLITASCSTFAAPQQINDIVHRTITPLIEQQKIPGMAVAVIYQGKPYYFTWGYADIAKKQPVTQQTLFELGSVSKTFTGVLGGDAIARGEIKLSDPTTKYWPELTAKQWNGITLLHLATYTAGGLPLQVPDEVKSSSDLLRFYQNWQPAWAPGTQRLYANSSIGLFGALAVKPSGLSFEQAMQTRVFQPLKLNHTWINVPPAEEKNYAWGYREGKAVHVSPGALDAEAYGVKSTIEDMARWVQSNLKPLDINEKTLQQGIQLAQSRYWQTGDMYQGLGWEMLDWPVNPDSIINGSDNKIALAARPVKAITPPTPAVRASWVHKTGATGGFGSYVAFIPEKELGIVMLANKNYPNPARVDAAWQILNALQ
#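 AmpC (5.3 nM in the dispensed reagent) in 20 mM phosphate pH 7.0 with 0.01% (detergent screen) or 0.0001% Triton X-100 was preincubated with compounds for 15 min at room temperature. Nitrocefin was then added from an 800 uM solution, and hydrolysis was followed at 480 nm.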
# Pf growth 96h – P. falciparum growth inhibition at 96 hours; Potency, µM (titrated, usually from 28.7 µM), for the others: top-dose activity change, negative = inhibition, most hits filed as inhibitors; P. falciparum luciferase reporter growth, 96 h; 320,000 tested, 6.9% active; AID 504834
#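 Two parasite generations (96 h, 37 C, 5% CO2) of compound exposure in infected erythrocytes (0.05% parasitemia, 2% hematocrit). Luciferase-reporter P. falciparum; decreased luminescence indicates inhibited growth, aimed at apicoplast-acting delayed death.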
# Pf growth 48h – inhibits P. falciparum growth in the first generation, 48 h. P. falciparum luciferase growth in erythrocytes, 48 h. 310,000 tested, 5.9% active. AID 504832. Potency, µM (doses to about 28.7 µM), inactives show at the highest dose activity change, negative = inhibition, hits mostly inhibitors
#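 Growth was read as firefly luciferase luminescence after a 48 h, 37 C, 5% CO2 exposure of compounds to reporter-bearing P. falciparum cultures (0.1% parasitemia, 2% hematocrit final) in Albumax-supplemented RPMI 1640.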
# AmpC detergent – AmpC beta-lactamase inhibition with detergent present | P00811 | AmpC hydrolysis of nitrocefin, absorbance 480 nm, 0.01% Triton | Potency, µM (highest dose often 114 µM), inactives show at the top dose activity change, negative = inhibition, most hits filed as inhibitors | 370,000 tested, 0.041% active | AID 485294;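 also: 0% = no-compound wells and -100% = no-enzyme wells; nearly all actives have a fitted effect of over 25% in size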
#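 20 mM phosphate pH 7.0 + 0.01% (detergent screen) or 0.0001% Triton X-100; 5.3 nM AmpC reagent; cpd preinc 15 min RT; nitrocefin (800 uM stock) to start; A480 q20 s × 4 min; Activity was normalised to no-enzyme and no-compound control wells.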
# HCV inhibitor – inhibitors of hepatitis C virus infection | AID 651820 | Potency, µM (series often up to 41.8 µM), without a hit: top-dose activity change, negative = inhibition, most hits filed as inhibitors | Huh7.5.1 HCVcc-Cre infection, luciferase reporter, 44 h | 340,000 tested, 3.4% active
#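 A cell-based infection assay in which seeded cells (1,000 per well) receive test compound after 4 h, are inoculated with HCVcc-Cre at approximately 0.5 moi, and are incubated 44 h before luminescence detection.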
# AMA1 RON2 block – inhibitors of Plasmodium falciparum AMA1-RON2 interaction; Potency, µM (series often up to 58.2 µM), without a hit: top-dose activity change, negative = inhibition, most hits filed as inhibitors; AlphaScreen AMA1-biotinylated RON2 peptide binding; 360,000 tested, 0.2% active;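 also: 0% = vehicle wells and -100% = peptide control; nearly all actives have a fitted effect of over 45% in size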
#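 AMA1 (3D7) with his tag at 25 nM final met compounds first, then biotinylated RON2 peptide at 25 nM; detection used donor plus acceptor beads, 10 µg/mL apiece, read by AlphaScreen after 30 min at room temperature.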
# * = called active by the depositor; ? = inconclusive; . = no result given; [ ] = another dose, or the depositor's remark. Shown are actives, neighbours in structure and some others; about 11% of the full set was active somewhere. Calls follow the shape of the dose curve; as a rule, active = well fitted curve in the direction sought with a large enough effect; inconclusive = small, poorly fitted or top-dose-only effect, or another doubt; inactive = no such curve, though single readings can be large; an effect the other way counts as inactive or inconclusive. Unless noted, % is scaled to controls: 0 for no effect and ±100 for the full control effect; potency is read from the fitted curve at half-maximal effect.
SMILES,AmpC inh no detg,Pf growth 96h,Pf growth 48h,AmpC detergent,HCV inhibitor,AMA1 RON2 block
Brc1ccc(OCc2nc3ccccc3[nH]2)cc1,-21.9%,169.0%,142.6%,-1.0%,?,4.3%
Cc1ccccc1CN1C(=O)c2ccccc2S(=O)c2ccc(C(=O)NCCCN3CCOCC3)cc21 (stereo not drawn),195.2%,1.47µM*,?,-15.3%,?,-8.4%
CCOC(=O)c1cnc(SCC(=O)Nc2cc(OC)ccc2OC)nc1N,-13.8%,.,-11.1%,-14.1%,6.31µM*,-14.6%
CCCCOCCCn1c(N)c(C(=O)OC(C)COC)c2nc3ccccc3nc21 (stereo not drawn),135.0%,?,4.65µM*,-3.2%,?,-15.0%
CCOC(=O)C1=C(CSc2nc3ccccc3s2)NC(=O)NC1c1cc(C)ccc1C (stereo not drawn),-53.1%,9.28µM*,?,-6.5%,?,0.6%
Cc1cc(C)cc(-n2c(C)cc(/C=N/NC(=O)c3cccc([N+](=O)[O-])c3C)c2C)c1,-6.1%,11.7µM*,.,-1.0%,3.98µM*,-4.3%
CCOC(=O)CNC(=O)Cn1nc(N2CCN(c3ccccc3)CC2)ccc1=O,.,.,.,-3.2%,.,.
CC(C)OC(=O)C(C(=O)C(F)(F)F)c1cc(NS(=O)(=O)c2ccc3ccccc3c2)c2ccccc2c1O (stereo not drawn),-35.6%,3.29µM*,9.28µM*,-6.2%,?,-7.7%
CCCC[n+]1c(-c2ccc(Cl)cc2Cl)csc1Nc1ccccc1,-16.8%,1.65µM*,3.7µM*,-6.2%,?,?
Cc1cc(NC(=O)c2ccc(NC(=O)CCS(=O)(=O)c3cccs3)cc2)ccc1Br,.,.,.,11.7%,.,.
O=C(NCCc1ccc(Cl)cc1)c1cnc2sc(N3CCCC3)nn2c1=O,.,.,.,2.4%,.,.
COc1cccc(NC(=O)CSc2nnc(NC(=O)NC3CCCCC3)s2)c1,.,.,.,-1.5%,.,.
Cc1ccc(C)c(N2CCN(c3nc4ccccc4n4nnnc34)CC2)c1,.,.,.,18.4%,.,.
CN1CCCC1c1cccnc1 (stereo not drawn),.,.,.,.,10.8%,-5.9%
O=S(=O)(/N=C(/Nc1cccc2ccccc12)c1ccccc1)c1cccs1,-5.6%,11.7µM*,?,15.2%,1.7%,-0.9%
CCCCNS(=O)(=O)c1ccc(OCC(=O)N2CCN(Cc3ccc4c(c3)OCO4)CC2)cc1,108.1%,10.4µM*,?,4.9%,3.16µM*,-12.2%
CC(OCC(O)CN(C)Cc1nc2ccccc2c(=O)[nH]1)c1ccc(Cl)cc1 (stereo not drawn),118.3%,?,?,-3.2%,10µM*,102.9%
COc1ccccc1CNC(=O)CCn1c(=O)c2ccccc2n(CC(=O)Nc2ccc(C)cc2Cl)c1=O,.,.,.,14.6%,.,.
Cc1cc(NC(=O)CSCC(=O)Nc2cc(C(F)(F)F)ccc2N2CCCC2)no1,-17.3%,-6.1%,?,-18.1%,?,0.2%
OCCCNc1ccccc1,.,4.5%,-5.0%,.,.,.
COc1ccc(Oc2nc3ccccc3n(C)c2=O)cc1,-3.0%,8.1%,12.5%,?,4.7%,-3.7%
Cc1cccc(N2CCN(C(=O)c3cccs3)CC2)c1C,-8.2%,10.4µM*,-4.3%,?,-4.5%,-5.7%
CCOP(=O)(c1ccccc1)c1nc(-c2ccccc2Cl)oc1N1CCCCC1 (stereo not drawn),167.6%,?,6.57µM*,?,?,-12.4%
Cc1oc2ncnc(N3CCCCC3)c2c1C(=O)NCC1CCN(Cc2ccc(F)cc2)CC1,.,.,.,22.3%,.,.
CCCN(CC(=O)Nc1ccccc1OC)C(=O)c1cccc(S(=O)(=O)NCc2ccccc2)c1,-3.1%,10.4µM*,?,-4.1%,-11.8%,34.7%
SMILES,AmpC inh no detg,Pf growth 96h,Pf growth 48h,AmpC detergent,HCV inhibitor,AMA1 RON2 block
CC1=C(C(=O)Nc2cccc(Cl)c2C)C2(CCCCCC2)OC1=O,.,.,.,10.3%,.,.
CC(C)=CCC/C(C)=C/CC/C(C)=C/CC/C(C)=C/CC1=C(C)C(=O)c2ccccc2C1=O,-20.7%,5.22µM*,11.7µM*,0.9%,-23.9%,-7.9%
COCCCn1c(N)c(C(=O)NCc2ccco2)c2nc3ccccc3nc21,38.5%,?,9.28µM*,-1.2%,-29.7%,32.1%
CCOc1ccc(C2c3c(oc4ccc(C)cc4c3=O)C(=O)N2c2nc(C)c(C)s2)cc1OC (stereo not drawn),.,.,.,-0.2%,.,.
CN(CCCCOc1ccc(F)cc1)Cc1ccccc1,5.7%,?,45.1%,-4.0%,-7.9%,?
COCC(C)n1c(C)cc(C(=O)CSc2nnc(Nc3ccccc3F)s2)c1C (stereo not drawn),-7.4%,0.586µM*,1.47µM*,-5.8%,?,-12.7%
CCCCCCn1c(=O)c(C(=O)Nc2nc(CC(=O)OCC)cs2)c(O)c2ccccc21,-11.3%,-1.3%,11.7µM*,-6.6%,?,30.7%
c1ccc2[nH]c(CCCc3nc4ccccc4[nH]3)nc2c1,-39.4%,13.1µM*,?,-6.1%,-3.2%,-16.7%
Cc1nonc1C1CCCN1Cc1nc(-c2ccccc2Cl)oc1C (stereo not drawn),35.5%,99.5%,?,-1.1%,-12.5%,-10.1%
CCOc1cccc(C2NCc3ccccc3-n3cccc32)c1O (stereo not drawn),-1.3%,77.9%,?,2.5%,-16.8%,-5.4%
CCOC(=O)C1(Cc2cccc(F)c2)CCN(CC(O)CO)CC1 (stereo not drawn),-5.6%,-0.2%,-7.8%,1.5%,13.1%,16.6%
CCOc1ccc(NC(=O)c2nn(C)c3c2COc2ccccc2-3)cc1,.,.,.,19.3%,.,.
CCCC(=O)N1CCN(c2nc3ccc(Cl)cc3s2)CC1,111.5%,10.8%,50.0%,-7.8%,11.2µM*,-2.6%
COc1cccc(NC(=O)CN(C)C(=O)c2cccc(S(=O)(=O)Nc3ccccc3OC)c2)c1,2.4%,?,13.1µM*,4.6%,-12.8%,-4.3%[11.6 µM]
CCN(C(=O)Cn1c(=O)n(Cc2ccc3c(c2)OCO3)c(=O)c2ccc(C(=O)NC3CCCCC3)cc21)c1cccc(C)c1,.,.,.,3.1%,.,.
CC(CN1CCCCC1)C(=O)NNC(=O)C12CC3CC(CC(C3)C1)C2 (stereo not drawn),-18.1%,11.7µM*,29.5%,7.4%,6.8%,-10.4%
